# Bioassay records from PubChem BioAssay.
# Only some compounds are listed: those with a hit (about 19% of all), similar ones and a draw of the others.
# TDP1 cell noCPT: qHTS for Inhibitors of human tyrosyl-DNA phosphodiesterase 1 (TDP1): qHTS in cells in absence of CPT; DT40 Tdp1-/- hTDP1 cells, no CPT, ATP luminescence, 48 h; hit rate 15% among 420,000; Potency, µM (doses to about 46.2 µM), for inactives: at the top dose activity change, negative = growth inhibition, most hits filed as inhibitors; also: potency is read from the fitted curve at half-maximal effect; nearly all actives have a fitted effect of over 55% in size
#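 A cellular qHTS used chicken DT40 cells lacking endogenous Tdp1 but carrying stably transfected human TDP1. Compounds were applied without camptothecin, and cell growth kinetics were judged by ATP-dependent luminescence after ≥48 hr.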
# HT1080-NT tox: kills 2HG-producing HT-1080-NT fibrosarcoma cells; HT-1080-NT fibrosarcoma viability, CellTiter-Glo ATP luminescence, 48 h; Potency, µM (top dose mostly 46.1 µM), without a hit: top-dose activity, negative = less viability, usual class: cytotoxic; hit rate 1.6% among 360,000;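 also: NT is the 2HG producing partner of a matched IDH1 knockdown line; potency is read from the fitted curve at half-maximal effect; 0% = DMSO-treated cells and -100% = media-only wells without cells; nearly all actives have a fitted effect of over 55% in size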
#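 Luminescent CellTiter-Glo readout after 48 hours of compound exposure at 37 degrees C defined viability of HT-1080-NT cells. Activity was normalized to DMSO wells and cell-free media wells; concentration-response curves were fitted and assigned curve classes.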
# ELG1 repair inh: blocks ELG1-dependent DNA repair in HEK293T cells | Potency, µM (highest dose often 46.1 µM), without a hit: at the highest dose activity change, negative = inhibition, most hits filed as inhibitors | HEK293T ELG1-luciferase reporter, luminescence, 16 h; DNA damage induced by 5-fluorouridine | hit rate 2.3% among 330,000; also: potency is read from the fitted curve at half-maximal effect; nearly all actives have a fitted effect of over 55% in size
#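 Quantitative HTS, concentration-response format. 2,000 cells/well co-treated with 5-fluorouridine and compound, 16 hr in 5% CO2 at 37 °C; ONE-Glo luminescence read after 30 min.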
# TDP1 cell CPT: growth inhibition of DT40 Tdp1-/-;hTDP1 cells with camptothecin (screen for TDP1 inhibitors) | AID 686979 | Potency, µM (top dose mostly 46.2 µM), without a hit: at the top dose activity change, negative = growth inhibition, usual class: inhibitors | hit rate 12% among 420,000 | chicken DT40 Tdp1-/-;hTDP1 cells + 20 nM CPT, ATP luminescence, 48 h; also: potency is read from the fitted curve at half-maximal effect; nearly all actives have a fitted effect of over 55% in size
#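 Chicken DT40 Tdp1-/- cells complemented with human TDP1, 400 cells/well, exposed to compounds plus 20 nM camptothecin for at least 48 h at 37 C; viability read as ATP content by CellTiter-Glo luminescence.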
# IL-1B inflam inh: inhibitors of inflammasome signaling (IL-1 beta secretion). AID 743279. THP-1 LPS/ATP IL-1B secretion, AlphaLISA, 16 h; hits give low values. hit rate 4.7% among 360,000. activity change, % at 57.5 µM; in the data active = activity change below about -50%; inconclusive = mostly about -30% to -49%
#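 Secreted IL-1B measured by AlphaLISA bead assay after 16 h compound exposure of THP-1 cells; compounds (final up to 57.5 uM) added 1 h before LPS (250 ng/mL) and ATP (1.25 mM) stimulation; lower signal means less secretion.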
# HT1080 IDH1KD tx: kills HT-1080 cells with IDH1 knockdown | HT-1080 IDH1 knockdown viability, ATP luminescence, 48 h | Potency, µM (titrated, usually from 46.1 µM), for inactives: at the highest dose activity, negative = toxicity, usual class: cytotoxic | hit rate 2% among 360,000 | AID 686971;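 also: potency is read from the fitted curve at half-maximal effect; 0% = DMSO wells and -100% = cell-free medium wells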
#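 % activity derives from luminescence (CellTiter-Glo), normalised to DMSO and no-cell wells. HT-1080-IDH1KD cells, 750/well, had 48 h compound exposure at 37 °C.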
# An asterisk follows results filed as active; ? = inconclusive; / = no result given; [ ] = remark or other dose. Unless noted, calls follow the shape of the dose curve; as a rule, active = well fitted curve in the direction sought with a large enough effect; inconclusive = small, poorly fitted or top-dose-only effect, or another doubt; inactive = no such curve, though single readings can be large; an effect the other way counts as inactive or inconclusive. Unless noted, % is scaled to controls: 0 for no effect and ±100 for the full control effect.
SMILES,TDP1 cell noCPT,HT1080-NT tox,ELG1 repair inh,TDP1 cell CPT,IL-1B inflam inh,HT1080 IDH1KD tx
CC(=O)c1c(C)[nH]c(C(=O)NC2CCSc3ccccc32)c1C (stereo not drawn),?,-8%,5.8µM*,?,22,?
CC(C)Cc1nc2cc(NS(=O)(=O)N(C)C)cc(C(=O)N3CCSCC3)c2n1C,2%,/,/,-3%[9.04 µM],/,/
C/C(=N\Nc1nnc(-c2ccccc2)c(-c2ccccc2)n1)c1cccc([N+](=O)[O-])c1,8.2µM*,20%,?,7.3µM*,13,24%
Cc1nc2ccc(NC(=O)N3CCOCC3)cc2s1,0%,8%,-6%,5%,17,3%
CCOc1ccccc1N1CCN(C(=O)c2ccccc2OCc2c(C)noc2C)CC1,-23%,-5%,-1%,-21%,-15,-6%
NC(=S)n1[nH]c(-c2ccc([N+](=O)[O-])cc2)c(N=Nc2ccc(Cl)cc2)c1=O,?,2.6µM*,2.9µM*,?,-92*,4.1µM*
Cc1nn(-c2ccccc2)c(Oc2ccccc2)c1C=O,13µM*,-4%,1%,16µM*,?,2%
CCOC(=O)C(C)Oc1cccc2c(=O)n(CC(=O)Nc3ccc(OC)cc3)ccc12 (stereo not drawn),-22%,-4%,/,-14%,-55*,0%
C=C(C)COc1ccc(-c2[nH]ncc2Oc2cccc(OC)c2)c(O)c1,13µM*,23µM*,1%,?,-17,?
O=C(NCc1ccccc1)C(Cc1ccccc1)N1C(=O)C2C3CCC(C3)C2C1=O (stereo not drawn),-27%,1%,6%,-25%,-1,-5%
COc1cccc(Cn2c(=O)c(-c3ccccc3)nc3cnc(N(C)C)nc32)c1,2%,/,/,?,/,/
COc1ccc(/C=C/C(=O)NC(=S)Nc2cc3oc4ccccc4c3cc2OC)cc1,?,11%,?,9.2µM*,40,26%
CC(C)N(Cc1nc(-c2ccc(Cl)cc2)no1)C(=O)/C=C/c1ccccc1,?,-2%,1%,?,-62*,-9%
CCn1c(SCC(=O)Nc2ccc(NC(=O)c3ccco3)c(OC)c2)nc2ccccc2c1=O,-12%,-9%,?,-10%,0,-9%
C[C@H](CO)N1C[C@H](C)[C@@H](CN(C)S(=O)(=O)c2ccccc2)Oc2c(NC(=O)CCC(F)(F)F)cccc2C1=O,-6%,10%,6%,-13%,-3,10%
CCOC(=O)c1cc(C)n(CC2CCC(C(=O)Nc3cccc(C(C)=O)c3)CC2)c1C (stereo not drawn),26µM*,/,/,23µM*,/,/
CCn1c(SCC(=O)NC2CCCCC2)nnc1-c1ccccc1F,-7%,-16%,-6%,1%,3,18%
COCC1CCN(C(=O)C2CCN(c3nc(-c4ccccc4)nc4c3CCC4)CC2)C1 (stereo not drawn),?,0%,?,?,?,0%
O=[N+]([O-])c1ccc(Nc2nccc(Cl)n2)cc1,-29%,-19%,/,8%,/,?
C=CCn1cc(C(=O)NCCCN(CC)CC)c(=O)c2cc(S(=O)(=O)N3CCC(C)CC3)ccc21,-4%,-2%,0%,-10%,-12,-8%
CCCCCCCCOC(=O)/C=C/c1c(C)[nH]c(=O)[nH]c1=O,7.3µM*,-3%,-6%,?,6,3%
COc1ccc(C2=NOC(C(=O)NCc3ccc(F)cc3)C2)cc1 (stereo not drawn),2.3µM*,?,14%,2.3µM*,16,?
Cc1ccc(C(=O)N2CCN(c3ccccc3F)CC2)cc1S(=O)(=O)N1CCOCC1,?,1%,0%,-20%,0,0%
CC(C)C[C@@H](CN(C)N=O)N(C[C@H](Cc1ccccc1)N(CCc1ccccc1)N=O)N=O,18µM*,1%,1%,?,-10,2%
COc1ccc(N(C(=O)CCl)C(C(=O)NCCc2ccccc2)c2cccs2)cc1Cl (stereo not drawn),1.5µM*,18µM*,?,2.6µM*,-103*,5.8µM*
